Results filed as inconclusive are left out. The call rests on the fitted dose curve; in most records, active means well fitted activation curve with a large enough effect in the main read-out, with a control signal flat (not every such curve was filed as active); inconclusive means small, poorly fitted or top-dose-only effect, or effect the other way, or a change in a side signal; inactive means flat fitted curve, though single readings scatter.
Target: 3',5'-cyclic-AMP phosphodiesterase 4B (Homo sapiens) (UniProt Q07343)
Test: qHTS Assay for Inhibitors of PDE-IV (AID 607); further: % of control where 0% means no effect
Conditions: HEK293 ACTOne CNG channel cells, membrane potential fluorescence; series mostly up to 22.9 µM; activation (PDE inhibition): at the top concentration
Method in brief: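 Cell-based read-out of cAMP via a modified cyclic nucleotide-gated channel and membrane potential dye (535/590 nm) in HEK293 cells expressing PDE4 endogenously. Compounds tested up to 22.9 uM final; 100 uM RO 20-1724 reference.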

Chain of 3',5'-cyclic-AMP phosphodiesterase 4B (Homo sapiens) (Q07343 whole entry, looked up): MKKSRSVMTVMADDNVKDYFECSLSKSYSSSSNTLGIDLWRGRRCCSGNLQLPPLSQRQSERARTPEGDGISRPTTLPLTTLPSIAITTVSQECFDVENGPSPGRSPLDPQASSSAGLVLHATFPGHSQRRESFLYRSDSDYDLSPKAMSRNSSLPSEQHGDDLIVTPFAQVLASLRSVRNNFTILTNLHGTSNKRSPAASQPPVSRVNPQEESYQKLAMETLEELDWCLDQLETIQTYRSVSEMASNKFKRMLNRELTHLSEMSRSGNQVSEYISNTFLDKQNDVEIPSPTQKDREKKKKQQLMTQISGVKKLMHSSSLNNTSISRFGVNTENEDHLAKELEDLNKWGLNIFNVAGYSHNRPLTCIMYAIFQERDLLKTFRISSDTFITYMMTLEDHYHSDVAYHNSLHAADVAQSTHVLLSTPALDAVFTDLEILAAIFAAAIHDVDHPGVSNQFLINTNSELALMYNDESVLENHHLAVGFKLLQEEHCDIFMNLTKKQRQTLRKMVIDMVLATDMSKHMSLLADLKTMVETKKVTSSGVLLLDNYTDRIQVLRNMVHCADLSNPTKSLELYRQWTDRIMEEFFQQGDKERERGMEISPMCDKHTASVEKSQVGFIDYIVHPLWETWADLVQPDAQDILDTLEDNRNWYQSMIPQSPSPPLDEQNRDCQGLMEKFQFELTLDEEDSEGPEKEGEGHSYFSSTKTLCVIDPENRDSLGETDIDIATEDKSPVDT

Activation (PDE inhibition), inactive:
O=c1c(-c2ccccc2)nc2cnc(N3CCNCC3)nc2n1-c1ccccc1 -11.9%
COCCn1c(=O)c(-c2ccc(Cl)cc2)nc2cnc(OC)nc21 6.31%
Cc1nc2cnc(N3CCNCC3)nc2n(CCc2ccccc2)c1=O 16.2%
COc1ccc(Oc2ncc3nc(-c4cccs4)c(=O)n(CCC#N)c3n2)cc1 4.58%
COc1ccc(Oc2ncc3nc(CCc4ccccc4)c(=O)n(C[C@H]4CCCO4)c3n2)cc1 29.6%
O=c1cnc2cnc(N3CCNCC3)nc2n1Cc1cccs1 8.6%
Clc1ccccc1-c1nc(N2CCNCC2)c2ccccc2n1 7.12%
COCCn1c(=O)c(CCc2ccccc2)nc2cnc(N3CCN(C)CC3)nc21 21.5%
O=c1c(-c2cccs2)nc2cnc(N3CCNCC3)nc2n1CCc1ccccc1 -5.29%
COc1cccc(Cn2c(=O)c(C)nc3cnc(N4CCNCC4)nc32)c1 7.55%
O=c1c(-c2ccc(Cl)cc2)nc2cnc(Oc3ccccc3)nc2n1C1CC1 -5.31%
CN1CCN(c2ncc3nc(-c4ccccc4)c(=O)n(-c4ccccc4)c3n2)CC1 1.88%
COc1ccc(-n2c(=O)cnc3cnc(N4CCNCC4)nc32)cc1 2.49%
O=c1cnc2cnc(N3CCNCC3)nc2n1Cc1ccc(F)cc1 4.16%
Cc1noc(C)c1-c1nc(N2CCNCC2)c2ccccc2n1 23.4%
CN(C)c1ccc(-c2nccc(NCCN3CCOCC3)n2)cc1 18.6%
COCCn1c(=O)c(-c2ccc(OC)cc2)nc2cnc(N3CCNCC3)nc21 -4.07%
O=C(c1cc(C(F)(F)F)cc(C(F)(F)F)c1)N1CCC2(CC1)CCN(c1ccccn1)CC2 5.8%

From PubChem BioAssay (NCATS)
